# Bioassay records as filed in PubChem BioAssay.
# ALDH1A1 inh: qHTS Assay for Inhibitors of Aldehyde Dehydrogenase 1 (ALDH1A1); Purified ALDH1A1, NADH fluorescence, propionaldehyde substrate; Potency, µM (doses to about 75.3 µM), actives largely listed as inhibitors; 7.3% of 220,000 active
# Target sequence (P00352 whole entry, looked up): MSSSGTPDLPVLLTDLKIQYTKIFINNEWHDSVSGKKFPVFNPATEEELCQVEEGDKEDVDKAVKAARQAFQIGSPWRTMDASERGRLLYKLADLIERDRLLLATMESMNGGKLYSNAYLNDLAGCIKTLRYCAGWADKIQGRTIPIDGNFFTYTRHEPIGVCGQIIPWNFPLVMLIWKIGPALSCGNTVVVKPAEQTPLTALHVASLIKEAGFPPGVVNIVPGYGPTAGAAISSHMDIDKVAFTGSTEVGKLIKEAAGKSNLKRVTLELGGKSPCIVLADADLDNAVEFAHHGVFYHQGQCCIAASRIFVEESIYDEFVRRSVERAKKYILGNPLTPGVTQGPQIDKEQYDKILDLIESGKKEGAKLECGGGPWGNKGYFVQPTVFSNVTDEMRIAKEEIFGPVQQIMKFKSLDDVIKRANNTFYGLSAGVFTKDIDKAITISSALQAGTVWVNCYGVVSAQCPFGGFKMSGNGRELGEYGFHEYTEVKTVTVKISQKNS
# IMPase inh: qHTS Assay for Identifying the Cell-Membrane Permeable IMPase Inhibitors | Inositol monophosphatase 1 (Rattus norvegicus), P97697 | inhibition (IP1 accumulation), % at 46.1 µM | 120,000 tested, under 10 active | CHO-M1 cells, IP1 accumulation, HTRF TR-FRET ratio; active = well fitted curve in the direction sought with a large enough effect in the signal ratio, not every such curve was filed as active; inconclusive = small, poorly fitted or top-dose-only effect, or a change in a side signal; inactive = no such curve, though single readings can be large or run the other way; the % refers to the signal ratio;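 also: cells stimulated with carbachol in lithium chloride buffer; higher means more IMPase inhibition seen as more IP1 and lower FRET ratio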
#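 CHO-M1, 2000 cells/well, cultured 16–30 h; cpd up to 46 uM; carbachol (50 uM solution, stimulation buffer w/ 50 mM LiCl, pH 7.4), 30 min 37C; IP-One TR-FRET, 10 min RT; Ex 320/Em 665, 620; Hill-fit AC50.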
# 12-hLO inh: qHTS Assay for Inhibitors of 12-hLO (12-human lipoxygenase); purified 12-hLO, xylenol orange hydroperoxide absorbance; 0.12% of 150,000 active; Polyunsaturated fatty acid lipoxygenase ALOX12 (Homo sapiens), P18054; Potency, µM (doses to about 57.1 µM), hits mostly inhibitors; active = well fitted curve in the direction sought with a large enough effect; inconclusive = small, poorly fitted or top-dose-only effect, or another doubt; inactive = no such curve, though single readings can be large; an effect the other way counts as inactive or inconclusive; also: nearly all actives have a fitted effect of over 55% in size
#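 150 nM 12hLO, 25 mM Hepes pH 7.0 + 0.01% Triton X-100; cpd preinc 15 min RT; 40 uM arachidonic acid, 30 min RT; Fe-XO 30 min; A573/A405 ratio as read-out.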
# IMPase Li cell: qHTS Assay for Identifying the Cell-Membrane Permeable IMPase Inhibitors: Potentiation with Lithium | CHO-M1 cells, IP1 TR-FRET (IP-One), carbachol + lithium | Potency, µM (series often up to 59.4 µM), actives largely listed as inhibitors | 0.35% of 210,000 active | AID 1457, 2008; active = well fitted curve in the direction sought with a large enough effect; inconclusive = small, poorly fitted or top-dose-only effect, or another doubt; inactive = no such curve, though single readings can be large; an effect the other way counts as inactive or inconclusive;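 also: IP1 builds up when IMPase is blocked and the TR-FRET signal falls; nearly all actives have a fitted effect of over 50% in size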
#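 Concentration–response in CHO-M1 cells, lithium-potentiated; 30 min at 37C. IP1 detected by competitive TR-FRET after 10 min lysis at RT. Hill-fitted AC50.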
# PNC assembly inh: High Content Assay for Compounds that inhibit the Assembly of the Perinucleolar Compartment | PC3M PTB-GFP, PNC prevalence imaging, 16 h; hits give low values | activity change (PNC), negative = inhibition, % at 10 µM | 3.1% of 140,000 active | AID 2417, 2010;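 active = readout at or below -70, meaning at least 70% loss of cells showing the perinucleolar compartment, a nuclear body marking cancer cells; inconclusive = readout between -30 and a set limit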
#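 Compounds are pinned in duplicate onto adhered PC3M cells stably expressing GFP-tagged PTB and incubated 16 h at 37 C. Cells are then fixed, nuclei stained with Hoechst, and PNC-positive cells counted.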
# HPGD block: qHTS Assay for Inhibitors of HPGD (15-Hydroxyprostaglandin Dehydrogenase); Potency, µM, actives largely listed as inhibitors; AID 894, 2007; 4.3% of 150,000 active; purified HPGD, NADH fluorescence kinetic, PGE2 substrate; 15-hydroxyprostaglandin dehydrogenase [NAD(+)] (Homo sapiens), P15428
# Target sequence (P15428 whole entry, looked up): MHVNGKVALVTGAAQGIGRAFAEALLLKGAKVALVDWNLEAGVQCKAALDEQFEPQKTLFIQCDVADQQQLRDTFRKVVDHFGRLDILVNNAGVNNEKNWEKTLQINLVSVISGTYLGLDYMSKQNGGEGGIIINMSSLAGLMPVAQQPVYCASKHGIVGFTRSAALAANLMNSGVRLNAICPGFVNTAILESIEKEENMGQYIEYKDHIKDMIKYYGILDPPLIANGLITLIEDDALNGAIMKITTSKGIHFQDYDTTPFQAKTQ
#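 NADH formation kinetics: reaction with 30 uM PGE2 and 1 mM NAD+ (final), 20 nM enzyme, Tris-HCl pH 8 with Tween 20, after 15 min compound preincubation at room temperature. Fluorescence change, last versus first of five reads.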
# A number is an active result; n = inactive; u = inconclusive; x = no result given; [ ] = remark or other dose. Shown are actives, neighbours in structure and some others; about 11% of the full set was active somewhere. Unless noted, calls follow the shape of the dose curve; as a rule, active = well fitted inhibition curve with a large enough effect (not every such curve was filed as active); inconclusive = small, poorly fitted or top-dose-only effect, or another doubt; inactive = no such curve, though single readings can be large or run the other way.
SMILES,ALDH1A1 inh,IMPase inh,12-hLO inh,IMPase Li cell,PNC assembly inh,HPGD block
O=C1CCCCC2CCCCN12 (centres undefined),n,x,n[0.00818 µM],n,x,n
CCOc1ccc(C(C)=O)cc1COC(=O)C1=COCCO1,14.1µM,n,n,n,n,n
CC(C)c1ccc2oc(-c3cc(NC(=O)c4cccnc4)ccc3Cl)nc2c1,x,n,x,x,x,x
O=C(NC1CCCCCC1)C(=S)NCc1ccccc1,25µM,x,x,n,x,x
O=C(COc1cccnc1[N+](=O)[O-])N1CCN(S(=O)(=O)c2ccc3ccccc3c2)CC1,16µM,x,n,n,u,n
Clc1c(-c2nnc3n2CCCCC3)sc2ccccc12,n,n,n,n,n,2µM
COC(=O)c1ccccc1NC(=O)c1ccc(Cn2cc(Cl)cn2)o1,n,n,n,n,n,n
O=C1S/C(=C\c2ccc(O)c([N+](=O)[O-])c2)C(=O)N1Cc1cccc([N+](=O)[O-])c1,u,x,x,n,x,x
CC(=O)C(Sc1nc(N(C)C)nc(N(C)C)n1)C(=O)Nc1ccccc1 (centres undefined),n,x,x,n,x,x
CCc1nnc(NC(=O)c2c(O)c3cccc4c3n(c2=O)CC4)s1,n,n,n,u,n,n
c1ccc(Nc2scc(-c3ccccc3)[n+]2Cc2ccco2)cc1,10µM,x,x,n,x,x
O=C(CN1CCN(c2nc(-c3ccccc3)cs2)CC1)NNC(=O)c1ccco1,n,x,x,n,x,x
C=CCc1cc(/C=C2/NC(=O)N(CC)C2=O)cc(OCC)c1OCc1ccc(C(=O)O)cc1,3.16µM,x,n,n,n,n
CC(=Nc1cc(C(=O)c2ccccc2)ccc1N)C1=C(O)CC(C)(C)CC1=O,7.9µM,x,x,n,x,x
O=C(NCc1ccccc1)c1ccc(S(=O)(=O)N2CCCC2)cc1,u,n,n,n,u,n
CNC(=S)N(Cc1cccs1)Cc1cc2cc(OC)ccc2[nH]c1=O,u,n,n,n,n,u
Cc1ccc(CNC(=O)COc2ccc(C)nc2[N+](=O)[O-])cc1,n,x,n,n,n,n
Cc1ccsc1/C=N/n1c(-c2ccco2)n[nH]c1=S,14µM,n,n,n,u,14µM
FC(F)(F)c1nc(SCc2ccc(Cl)cc2)n[nH]1,n[13.5 µM],x,n[11.4 µM],n,x,n
CCN(CC)C(=O)CSc1nc(N)c(C#N)c(-c2cccs2)c1C#N,u,n,n,n,u,n
COc1ccc(C(=O)N/N=C/c2ccc(OC)c(CSc3ccccn3)c2)cc1,u,x,n,n,n,32µM
CN1C(=O)/C(=C/c2ccccc2OCc2cccc(F)c2)NC1=S,n,n,n,n,n,4.47µM
Cc1cc(C(F)F)n2nc(C(=O)Nc3sc4c(c3C(N)=O)CCC4)nc2n1,15.8µM,n,n,n,n,n
Cc1ccccc1OCCn1c(-c2ccc(Cl)cc2)nc2ccccc2c1=O,x,n,x,x,x,x
O=C(NCCCN1CCCC1)c1ccc(Cn2c(=S)[nH]c3ccc(Br)cc3c2=O)cc1,22µM,x,x,n,x,x
SMILES,ALDH1A1 inh,IMPase inh,12-hLO inh,IMPase Li cell,PNC assembly inh,HPGD block
COCCn1nnnc1C(c1cc2cccc(C)c2[nH]c1=O)N1CCN(c2ccccc2F)CC1 (centres undefined),16µM,n,n,n,n,n
COC(=O)c1cccc(S(=O)(=O)N2CCC(C)CC2)c1,u,n,n,n,n,n
Cc1ccc(NC(=S)NC(=O)c2ccc(F)cc2)cc1S(=O)(=O)Nc1ccccc1Cl,12.6µM,x,u,n,n,n
Cc1cc(C)n(-c2nc3cc(Cl)c(Cl)cc3nc2Nc2ccc(F)cc2C)n1,x,n,x,x,x,x
C[Si](C)(c1ccc(C(=O)O)cc1)c1ccc(C(=O)O)cc1,n[13.5 µM],x,n[11.4 µM],n,x,0.2µM
COC(=O)c1ccc(CNC(=O)COC(=O)C23CC4CC(CC(C4)C2)C3)cc1,u,n,n,n,u,n
S=c1[nH]nc(-c2ccc3ccccc3n2)n1-c1ccccc1Cl,n,x,n,n,n,10µM
O=c1c(-c2cc(F)cc(F)c2)nc2cnc(N3CCOCC3)nc2n1CCc1ccccc1,u,x,x,n,x,x
C[C@@H](C(=O)Nc1ccc2ccccc2c1)[C@H]1C[C@]1(C)[C@H](NC(=O)c1cnccn1)c1ccccc1,11.2µM,x,n,n,-91.2,n
COCCCNC(=O)/C=C/c1c(Cl)cccc1Cl,n,x,n,n,n,15.8µM
CCCCn1c(SCC(=O)OCC)nc2c1c(=O)[nH]c(=O)n2C,12.6µM,n,n,n,-119.3,u
N#CC1=C(N)SC(N)=C(C#N)C1c1ccc(C(F)(F)F)cc1,25µM,n,n,u,-127,n
O=C(CCNS(=O)(=O)c1cccc2nonc12)NCc1cccs1,20µM,n,n,n,n,n
CC(C)N1C(=O)CC2(CC[N+](C)(CCOC(=O)C(c3ccccc3)c3ccccc3)CC2)C1=O (centres undefined),25µM,n,n,n,n,u
O=C(CSc1n[nH]c(-c2ccco2)n1)N1c2ccccc2Sc2ccccc21,7.9µM,n,n,n,u,13µM
CC1(C)SC(=Nc2ccccc2)N(S(=O)(=O)c2ccccc2)C1=O,n,x,n,n,n,n
Cc1ccc(C(=O)CCNc2cccc(Br)c2)o1,u,n,n,n,n,n
N#Cc1ccc(Oc2ccc(NC(=O)C3CC=CCC3C(=O)O)cc2)cc1 (centres undefined),0.5µM,x,x,n,x,x
Cc1ccc(C(=O)Nc2cccc(C(=O)NCc3ccccc3)c2)cc1,n,x,n,n,n,n
O=S(=O)(c1cnc(Cl)c(Cl)c1)N1CCN(c2ncccn2)CC1,0.794µM,x,x,x,x,x
Cn1cccc1C(=O)N1CCC2(CCN(C(=O)Nc3cccc(F)c3)CC2)CC1,n,x,n,n,x,n
O=C(Nc1ccon1)c1cccc(S(=O)(=O)N2CCCCC2)c1,n,x,x,n,x,x
CC(=O)OC[C@@H]1O[C@@H](O/N=C2/C[C@@H](O)[C@@H](O)[C@@H]3[C@@H]4C(=O)N(c5cccc(Oc6ccccc6)c5)C(=O)[C@H]4CC[C@@H]23)[C@H](OC(C)=O)[C@H](OC(C)=O)[C@@H]1OC(C)=O,n[13.5 µM],x,x,x,x,x
O=C(Nc1ccccc1)Nc1nnc(CSCc2ccccc2Cl)s1,n,n,n,n,-88,n
CCC(=O)Nc1ccc(C(=O)Cn2ncc(Cl)c(Cl)c2=O)cc1,2.2µM,x,x,x,x,x
CCNc1oc(COc2ccccc2F)nc1C#N,u,n,n,n,n,14µM
